PrP UTR inh = inhibition of PrP 5' UTR reporter expression; cell-based PrP 5' UTR mRNA reporter, plate reader; inhibition, % (concentration not given with the values); 0.35% of 340,000 active; AID 488862; in the data active = inhibition above about 52%; note: 0 = median of the neutral control wells
PrPC TRFRET = cell surface PrPC inhibition, primary TR-FRET screen; inhibition, % at 13.8 µM; 0.43% of 370,000 active; TR-FRET read-out; P04156; AID 720596; in the data active = inhibition above about 24%; note: 0% = median of the test wells and 100% = reference compound wells
BJeLR lethal = kills HRASV12-expressing BJeLR cells; 0.17% of 300,000 active; inhibition, % (concentration not given with the values); AID 1554; BJeLR (HRASV12) viability, CellTiter-Glo ATP luminescence, 48 h; in the data active = inhibition above about 50%; inconclusive = no clear call, values can overlap the other calls
PfHsp40 rescue = rescue of PfHsp40-mediated yeast toxicity. S. cerevisiae expressing PfHsp40, growth rescue, ATP luminescence. growth rescue, % at 12.5 µM. 0.68% of 340,000 active. AID 504582; in the data active = growth rescue above about 28%, passing the limit was not always enough; inconclusive = no clear call, values can overlap the other calls;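 note: yeast W303a lacking pdr1 and pdr3 grown in galactose medium; growth measured after three days at 30 °C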
MazF activator = activators of E. coli MazEF toxin-antitoxin RNase | P0AE70 | FAM/BHQ RNA-DNA oligo cleavage fluorescence, 5 h | activation, % at 20 µM | 0.32% of 350,000 active; in the data active = activation above about 50%
Target sequence (P0AE70 whole entry, looked up): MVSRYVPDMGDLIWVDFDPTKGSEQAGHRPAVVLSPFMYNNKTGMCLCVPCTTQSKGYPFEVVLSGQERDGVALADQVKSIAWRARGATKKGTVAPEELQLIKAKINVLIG
DUSP3 inh = DUSP3 (human) phosphatase inhibition; P51452; recombinant VHR phosphatase, pNPP absorbance; inhibition, % at 13.3 µM; 0.52% of 290,000 active; AID 1654; in the data active = inhibition above about 50%
Target sequence (P51452 whole entry, looked up): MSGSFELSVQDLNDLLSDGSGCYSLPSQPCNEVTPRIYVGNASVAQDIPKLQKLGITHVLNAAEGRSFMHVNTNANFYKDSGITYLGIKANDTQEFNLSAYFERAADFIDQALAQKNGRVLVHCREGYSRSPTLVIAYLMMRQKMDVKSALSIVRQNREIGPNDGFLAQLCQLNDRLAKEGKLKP
PrP 5UTR single = prion 5' UTR mRNA inhibition, cherry-pick retest. shares compounds with PrP UTR inh. 48% of 1,100 active. AID 504592. inhibition, % at 2.5 µM. cell-based prion protein 5' UTR reporter, plate reader; in the data active = inhibition above about 54%; inconclusive = no clear call, values can overlap the other calls
The depositor's hits bear a star. Only some compounds are listed: those with a hit (about 2.1% of all), similar ones and a draw of the others.

How did CCCN(CCC)C(=O)c1ccc2c(=O)n(Cc3ccco3)c(=S)[nH]c2c1 do in these assays?
PrP UTR inh: 83*; PrPC TRFRET: 1; BJeLR lethal: -1; PfHsp40 rescue: -1; MazF activator: 2; DUSP3 inh: 3; PrP 5UTR single: 17

How did N=C(N)SCP(=O)(c1ccccc1)c1ccccc1 do in these assays?
PrP UTR inh: 64*; PrPC TRFRET: 3; BJeLR lethal: -10; PfHsp40 rescue: 2; MazF activator: 1; DUSP3 inh: 17; PrP 5UTR single: 3

What do the screens show for `CCN(C(=O)COc1ccc(C(C)=O)cc1)c1cccc2ccccc12`?
PrP UTR inh: -18; PrPC TRFRET: -1; PfHsp40 rescue: 1; MazF activator: -11

How did Cc1cccc(NC(=O)CSc2nc(N)cc(N)n2)c1 do in these assays?
PrP UTR inh: -21; PrPC TRFRET: 9; BJeLR lethal: 0; PfHsp40 rescue: 0; MazF activator: 1; DUSP3 inh: -5

What do the screens show for `CCNC(=O)CC1C(=O)N(CC)C(=S)N1NC(=O)c1cccnc1` (configuration not stated)?
PrP UTR inh: 80*; PrPC TRFRET: -1; BJeLR lethal: 4; PfHsp40 rescue: 0; MazF activator: 8; DUSP3 inh: 21; PrP 5UTR single: -8

What do the screens show for `O=C(c1ccc(Cl)cc1)N1CCCCC(Sc2nnc(-c3ccc4c(c3)OCO4)o2)C1=O` (configuration not stated)?
PrP UTR inh: 74*; PrPC TRFRET: -7; BJeLR lethal: 6; PfHsp40 rescue: 1; MazF activator: -1; DUSP3 inh: 4; PrP 5UTR single: 78*

How did CN(C(=O)CSc1nnc(-c2ccc(F)cc2)n1C)C1CCS(=O)(=O)C1 (configuration not stated) do in these assays?
PrP UTR inh: -24; PrPC TRFRET: 3; PfHsp40 rescue: -3; MazF activator: -3

How did Cc1cccc(NC(=O)c2ccc(NCC3CCCO3)c([N+](=O)[O-])c2)n1 (configuration not stated) do in these assays?
PrP UTR inh: -42; PrPC TRFRET: -29; BJeLR lethal: 10; PfHsp40 rescue: 3; MazF activator: 7; DUSP3 inh: 18

What do the screens show for `C[C@H]1CCC/C=C/[C@@H]2C[C@H](O)C[C@H]2[C@@H](O)/C=C/C(=O)O1`?
PrP UTR inh: 86*; PrPC TRFRET: 93*; PfHsp40 rescue: -1; MazF activator: 6; PrP 5UTR single: 91*

Results for O=C(Nc1ccc(N2CCCCCC2)cc1)c1ccccc1Cl ?
PrP UTR inh: -44; PrPC TRFRET: 9; BJeLR lethal: 11; PfHsp40 rescue: 0; MazF activator: 6; DUSP3 inh: 8

How did CC(C)(N[C@@H](Cc1ccccc1)C(=O)NCCc1c[nH]c2ccccc12)C(=O)NC1CCCCC1 do in these assays?
PrPC TRFRET: -1

How did O=C(CC1Oc2ccccc2NC1=O)NCCCN1CCN(C2CCCCC2)CC1 (configuration not stated) do in these assays?
PrP UTR inh: 70*; PrPC TRFRET: 8; BJeLR lethal: 4; PfHsp40 rescue: 0; MazF activator: -3; PrP 5UTR single: -12

Results for C=C(C)C1Cc2nc(N)nc(C)c2C1 (configuration not stated) ?
PrP UTR inh: 8; PrPC TRFRET: -1; BJeLR lethal: 9; PfHsp40 rescue: -1; MazF activator: 0; DUSP3 inh: 11

Results for CCc1nnc(SCC(=O)Nc2ccc(N3CCOCC3)cc2)o1 ?
PrP UTR inh: -54; PrPC TRFRET: -3; BJeLR lethal: 1; PfHsp40 rescue: 1; MazF activator: 4; DUSP3 inh: 23

How did CC(=O)c1cccc(NC(=O)C(C)OC(=O)CCn2c(C)csc2=O)c1 (configuration not stated) do in these assays?
PrP UTR inh: -18; PrPC TRFRET: 1; PfHsp40 rescue: 1; MazF activator: 9

What do the screens show for `COc1ccccc1[C@H]1C(c2cccc(Cl)c2)=NN(c2ccccc2)[C@@H]1CO`?
PrP UTR inh: 72*; PfHsp40 rescue: 1; MazF activator: -10; PrP 5UTR single: -5

What do the screens show for `Cn1cc(C(=O)c2cccc(Cl)c2)cc1C#N`?
PrP UTR inh: -9; PrPC TRFRET: 5; BJeLR lethal: 1; PfHsp40 rescue: -1; MazF activator: 11; DUSP3 inh: 9

Results for C/C(=N\NC(=O)c1ccccc1NC(=O)c1ccc(Cl)cc1)c1ccncc1 ?
PrP UTR inh: 76*; PrPC TRFRET: 9; BJeLR lethal: 132*; PfHsp40 rescue: 0; MazF activator: 2; DUSP3 inh: 18; PrP 5UTR single: 70*

Source: PubChem BioAssay
